A selection: hits, their analogues and other compounds. The true share with any hit is near 4.8%.
DAX1 inh-1 – inhibits human nuclear receptor DAX1 | P51843 | HEK293 Gal4-DAX1 luciferase reporter, luminescence | inhibition, % at 6.75 µM | hit rate 0.99% among 340,000 | AID 504766;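 active means inhibition above the mean over all tested compounds plus 3 SD, cut at about 4.2% in these data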;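 further: 0% = DAX1-transfected cells with DMSO and 100% = empty-vector control cells with DMSO; inhibition shows as a rise in luminescence from relieved DAX1 repression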
Target sequence (P51843 207-470 limits assumed): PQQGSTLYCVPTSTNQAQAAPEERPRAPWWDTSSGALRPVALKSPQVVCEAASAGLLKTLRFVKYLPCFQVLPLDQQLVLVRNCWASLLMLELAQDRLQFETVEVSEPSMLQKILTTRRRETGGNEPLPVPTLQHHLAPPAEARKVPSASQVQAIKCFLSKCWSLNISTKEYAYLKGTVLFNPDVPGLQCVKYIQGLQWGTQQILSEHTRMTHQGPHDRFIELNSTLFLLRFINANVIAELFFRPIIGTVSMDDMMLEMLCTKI
DAX1 inh-2 – DAX1 (NR0B1) inhibition, primary screen. HEK293T StAR-luciferase reporter, SF-1/DAX-1 repression relief. inhibition, % at 6.8 µM. hit rate 1.1% among 370,000. AID 652010;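 active means inhibition above the mean over all tested compounds plus 3 SD, cut at about 3.6% in these data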;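 further: 0% = DAX-1 cells with DMSO and 100% = cells lacking DAX-1 with DMSO; higher inhibition means more luminescence from relief of DAX-1 repression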
hgDAF12 agonist – agonists of H. glycines DAF-12 nuclear receptor. AID 687014. HEK293 GAL4-hgDAF12 UAS-luciferase reporter, agonist luminescence; normalized to butyrate control. hit rate 1.8% among 370,000. activation, % at 6.8 µM;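 active means activation above a cutoff set at the mean of all screened compounds plus 3 SD, cut at about 10% in these data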;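 further: 0% = DMSO wells and 100% = sodium butyrate wells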
hcDAF12 agonist – activates DAF-12 receptor from parasite H. contortus. HEK293 hcDAF-12 lit1-tk-luc reporter, luminescence; 0% DMSO, 100% Δ7-dafachronic acid. activation, % at 6.8 µM. hit rate 1.4% among 370,000. AID 652067;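 active means activation above the mean of all tested compounds plus 3 SD, cut at about 5.5% in these data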;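 further: 100% = response to 3 µM Δ7-dafachronic acid high control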
ssDAF-12 act – activators of S. stercoralis DAF-12 nuclear receptor; HEK293 ssDAF-12/GRIP1 lit1-tk-luc reporter, luminescence; % of 3 µM dafachronic acid response; activation, % at 6.8 µM; hit rate 1% among 370,000; AID 652126;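 active means activation above the mean over all tested compounds plus 3 SD, cut at about 0.9% in these data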;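 further: 0% = DMSO-only wells and 100% = 3 µM delta7-dafachronic acid wells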
SMARCA2 act – activators of SMARCA2 function; MG213 cells, MMTV-luciferase reporter, dexamethasone, overnight; activation, % at 9.1 µM; hit rate 1% among 370,000; AID 652017; in the data active means activation above about 7.8%;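 further: 0% = vehicle wells and 100% = reference activator wells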
Numbers without * were called inactive; · = no result shown.

SMILES	DAX1 inh-1	DAX1 inh-2	hgDAF12 agonist	hcDAF12 agonist	ssDAF-12 act	SMARCA2 act
CCn1cc(CN2CCN(Cc3ccccc3)C(CCO)C2)c2ccccc21 (centres undefined)	4.2*	0.1	0.6	4.7	-0.2	-3.2
Cc1cc(=O)[nH]c(-c2ccccc2O)n1	0.5	·	·	·	·	·
O=C(CN1C2CCCC1CC(NC(=O)c1ccccc1)C2)Nc1ccccc1C(F)(F)F (centres undefined)	-2.2	-0.1	-1.9	-3.6	-1.8	-1.6
Cc1ccc(N2Cc3ccccc3OC(C)C2=O)cc1 (centres undefined)	0.4	0.7	0.5	1.2	-1.7	3.8
CCNC(=S)Nc1cccc(NC(=O)c2ccccc2O)c1	-0.6	-0.2	-0.9	1.3	-1.1	1.1
O=C(COc1ccc(CO)cc1Cl)Nc1ccc(F)cc1	-0.4	2.8	10.9*	5.0	0.5	3.1
CCN(CCn1cccn1)C(=O)CCc1nnc(C2(c3ccc(Cl)cc3)CCC2)o1	1.1	0.8	11.9*	1.0	0.2	5.3
CCC(C)(C)C1CCC(=NNC(=S)Nc2cccnc2)CC1 (centres undefined)	2.4	0.2	3.2	0.6	-1.6	0.1
COC(=O)c1cc2nc(-c3ccc(OC)cc3)cc(C(F)(F)F)n2n1	0.5	-0.1	0.1	-0.6	-0.6	4.2
CCOC(=O)N1CCc2c(sc(NC(=O)CN3CCOCC3)c2C(=O)Nc2ccccc2)C1	-1.9	-1.4	1.7	0.1	0.1	1.9
Cc1ccc(C(=O)/C=C\Nc2ccc(C)c(C)c2)cc1	2.9	1.3	12.9*	3.6	0.3	3.5
N#Cc1c(-c2ccc(Cl)cc2)c(C#N)c(=O)n(N)c1N	1.6	-0.2	-2.4	-1.4	-0.5	-5.1
O=C(CNc1ccccc1)N/N=C/c1ccc([N+](=O)[O-])cc1	1.2	-0.2	3.7	-1.2	1.6*	-3.9
CC(C)c1ccc(S(=O)(=O)N2CCC(C(=O)N3CCC3)CC2)cc1	-0.8	-0.5	-3.0	-0.8	-1.4	-0.8
CCCCn1nnnc1SCC(=O)N1CCN(C(=O)c2ccco2)CC1	0.4	1.1	-0.6	-1.0	-0.8	-2.0
COc1cccc(NC(=S)Nc2cc(C)cc(C)n2)c1	5.3*	1.0	6.2	4.9	1.7*	6.3
O=C(NCCc1nc2ccccc2[nH]1)/C(=C/c1ccco1)NC(=O)c1ccco1	1.2	0.3	-2.8	-0.3	-1.4	-2.8
CCOC1=C2[C@@H](CN(S(=O)(=O)c3ccc(C)cc3)[C@H]2c2cccc3ccccc23)[C@H]2C(=O)N(Cc3ccccc3)C(=O)[C@H]2C1	·	-2.3	-3.5	-2.1	-0.8	-5.0
Cc1ccc(C(=O)Nc2ccc(N3CCN(C)CC3)cc2)cc1	3.7	1.7	10.0	1.2	1.3*	-0.5
COc1ccccc1/C=C\C=N\NC(=O)c1ccco1	0.1	-0.2	2.5	2.1	-0.7	3.8
COc1cc(-n2c(=O)c3ccccc3n(CC(=O)c3ccc(Br)cc3)c2=O)cc(OC)c1OC	5.4*	-0.2	-4.2	-0.3	-0.7	-1.7
Cc1ccc(C(=O)C=CC=Cc2ccccc2)cc1	4.5*	1.4	3.1	-0.3	-0.6	2.2
Cc1nn(-c2ccc(Cl)cc2)c(N)c1C(O)(CSc1nccn1C)C(F)(F)F (centres undefined)	0.3	0.0	7.0	2.1	1.0*	-0.2
CC(Sc1nnc(COc2ccccc2)n1Cc1ccccc1)C(=O)O (centres undefined)	1.0	0.7	0.2	0.3	0.9*	-2.4
CC(=O)COc1ccc2c(c1C)O/C(=C\c1ccco1)C2=O	2.0	-0.4	-1.6	1.2	-1.5	2.9
SMILES	DAX1 inh-1	DAX1 inh-2	hgDAF12 agonist	hcDAF12 agonist	ssDAF-12 act	SMARCA2 act
O=C(N/N=C/c1c[nH]c2ccccc12)c1[nH]c2ccc(Br)cc2c1-c1ccccc1	1.4	1.9	-2.0	4.4	1.4*	0.2
Cc1cccc(NC(=S)Nc2ccccn2)c1	5.3*	0.6	6.6	4.7	1.0*	4.8
Cc1n[nH]c(C)c1CCC(=O)N/N=C/c1c[nH]c2ccccc12	1.1	1.0	0.8	6.1*	2.1*	-3.3
CCOc1cccc(CNCCO)c1OCc1ccc(Cl)cc1	-0.1	0.1	-0.5	-0.7	-1.2	0.7
NC(=O)C1(N2CCCCC2)CCN(S(=O)(=O)c2cc(Cl)ccc2Cl)CC1	4.6*	0.8	-1.2	2.0	-0.5	-2.5
CC12CN3CC(C)(CN(C1)C3c1c[nH]c3ccccc13)C2=O (centres undefined)	-0.8	-0.7	0.7	0.0	-1.3	-1.5
O=C(NCCc1ccccc1)C1CCC(Cn2c(=O)c3ccccc3n(Cc3cccc(Cl)c3)c2=O)CC1 (centres undefined)	6.0*	0.2	4.3	2.5	-0.1	-3.9
Cc1ccc(OC(=O)COc2ccccc2C)c(-n2nc3ccccc3n2)c1	1.4	3.1	9.6	6.2*	-0.2	4.1
Cc1ccc(/C=N/OC(=O)c2c(C)noc2-c2snnc2C)cc1	5.7*	0.2	0.4	0.0	-1.4	-1.8
CCCc1ccc(Oc2cc(Cl)nc(N)n2)cc1	2.0	0.6	3.1	0.9	-1.5	0.7
COc1ccc(C2=NOC(C(=O)NCc3ccco3)C2)cc1 (centres undefined)	-1.5	-2.4	12.2*	1.9	-0.9	1.6
CCN(CC)S(=O)(=O)c1cc(NS(=O)(=O)c2cccc(Cl)c2Cl)ccc1C	-1.0	-0.2	1.7	-1.9	-1.4	-0.8
O=C(CN1C(=O)NC2NC(=O)NC21)NN=C1CCCC1 (centres undefined)	0.1	0.3	-1.4	1.4	-1.1	2.4
O=C(NNC(=O)c1cccs1)c1csc(N2CCOCC2)n1	0.0	0.3	1.7	-0.9	1.2*	-2.3
CCCNC(=O)Cn1cc(S(=O)(=O)N2CCCC2)c(S(=O)(=O)N2CCCC2)c1	0.8	3.9*	1.9	1.5	-1.1	-1.9
CSc1ncccc1C(=O)OCC(=O)Nc1ccc(Cl)cn1	0.2	-0.6	-0.9	-0.7	-0.7	-2.1
Cc1cc(Br)ccc1NC(=O)CN(C)C(=O)C1CCN(C(=O)c2ccc(Cl)cc2)CC1	-0.4	-0.3	-3.4	-1.3	-1.5	3.8
O=C(Nc1nnc(-c2ccccc2F)s1)C1CCN(S(=O)(=O)c2ccc(Cl)cc2)CC1	-0.8	0.2	2.7	0.4	-0.7	-1.4
COc1ccc(-c2csc(N3CCOCC3)n2)cc1OC	1.4	0.3	11.3*	2.2	-1.0	5.7
Nn1cnc2scc(-c3cccs3)c2c1=O	0.3	-0.3	0.3	0.7	-1.1	-3.8
CN(C)/C=N/c1ncnc2c1cnn2-c1ccc(C(F)(F)F)cn1	0.6	1.4	10.9*	4.3	-0.2	1.7
COc1ccc(CNC(=O)c2c[nH]c3ccccc3c2=O)cc1	-0.8	-0.1	-0.5	-2.7	-1.9	-1.3

Screening results as filed in PubChem BioAssay.
